Active and inactive are the calls of the source. The calls were made as follows: active = hit-call score of the fitted dose curve at least 0.9, where 1 is the maximum; inactive = score below 0.9.

The nature of this test: CCTE_Mundy_HCI_Cortical_Synap_Neur_Matur_SynapseCount: CCTE's Synaptogenesis and Neurite Maturation Assay in rat cortical cells for Synapse Count, Mundy Lab (AID 2284218). Here is the method:
CCTE_Mundy_HCI_Cortical_Synap&Neurite_Matur is a multiplexed, cell-based-readout assay that uses rat primary cortical cells with measurements taken at 288.33 hours after chemical dosing in a microplate: 96-well plate.CCTE_Mundy_HCI_Cortical_Synap_Neur_Matur_SynapseCount is one of eight components of the CCTE_Mundy_HCI_Cortical_Synap&Neurite_Matur assay. It measures synaptogenesis and neurite maturation related to number of synapses per neuron using High Content Imaging of fluorescently labelled markers.[…] Using a type of morphology reporter, loss -of-signal activity can be used to understand developmental effects.
Cells are plated onto 96 well plates and allowed 2 hr for attachment to the substrate. At days in vitro (DIV) 5, Cytosine Arabinoside (AraC) is added to arrest glial cell growth. Chemicals are dosed and a media change is performed at DIV 7 of differentiation and is continued through DIV 12 when the experiment is terminated. Cells are fixed with […] and Hoechst Dye. Cells are stained using Millipore Mouse anti-MAP2MAB3418 (1:800) and Millipore Rabbit anti-Synaptophysinsc-1750 (1:250) primary antibodies and Alexa Fluor-488 goat anti-mouse and AlexaFluor-546 goat anti-rabbit secondary antibodies to label neuronal cell nuclei, synapses and neurites. A Cellomics ArrayScan VTi HCS Reader is used for automated image acquisition and analysis of neurite outgrowth.
Regarding `C#CCOC(=O)[C@@H](C)Oc1ccc(Oc2ncc(Cl)cc2F)cc1`, the compound was called inactive.
Consider `S=C(S)NCCNC(=S)S.[Mn+2].[S-]C([S-])=NCCN=C([S-])[S-].[Zn+2]`, for which the outcome was inactive.
For `CCCN(CCC)C(=O)SCC`, the compound was classed as inactive.
On to `CCN(CC)C(=O)c1cccc(C)c1`, for which the result was inactive.
In general, AC50 refers to the concentration giving half of the maximal activity seen. For the compound `CC(C)(c1ccc(O)cc1)c1ccc(O)cc1`, the half-maximal activity concentration (AC50) was 50 µM (active).
As to `CC1(C)C(C=C(Cl)Cl)C1C(=O)OCc1cccc(Oc2ccccc2)c1` (stereo not given), the AC50 is 9.11 µM (active).
In the case of `S=C([S-])NCCNC(=S)[S-].[Mn+2]`, the compound was called inactive.
Turning to `O=C(O)c1ccccc1`, the compound was classed as inactive.
For `Cc1nn(C)c(Oc2ccccc2)c1C=NOCc1ccc(C(=O)OC(C)(C)C)cc1`, the AC50 is 0.0023 µM (active).
Regarding `CSC(=O)c1cccc2nnsc12`, the compound was called inactive.

Source of the values: PubChem BioAssay (EPA / NIEHS).
